Screening results: PubChem BioAssay, National Center for Advancing Translational Sciences (NCATS)
Only some compounds are listed: those with a hit (about 7.7% of all), similar ones and a draw of the others.
Sm TGR inh = inhibitors of Schistosoma mansoni thioredoxin glutathione reductase; Q962Y6; purified TGR, DTNB reduction, TNB absorbance 405 nm; Potency, µM (titrated, usually from 114 µM), without a hit: at the highest dose activity change, negative = inhibition, most hits filed as inhibitors; 360,000 compounds, 3% hits; AID 485364; further: potency means the concentration at half of the fitted maximal effect; nearly all actives have a fitted effect of over 60% in size
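Kinetic colorimetric format: TGR-catalysed, NADPH-driven DTNB reduction monitored via TNB absorbance. Enzyme dispensed at 20 nM; compound exposure 15 min at room temperature before reaction start.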
HCMV antiviral = human cytomegalovirus inhibition; HFF cells, HCMV-luciferase reporter, 72 h; active compounds read low; activity change, negative = inhibition, % at 57.5 µM; 410,000 compounds, 4.5% hits; AID 1259415; in the data active means activity change below about -60%; inconclusive means no clear call, values can overlap the other calls; inactive means above about -39%
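Two-dose cell screen: HFF monolayers treated with compounds and infected with luciferase-expressing HCMV at 1 PFU/cell, 72 h at 37C, then lysed for luciferase measurement.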
Giardia FBPA inh-1 = blocks Giardia fructose-bisphosphate aldolase activity. 290,000 compounds, 0.71% hits. AID 2451. purified Giardia FBPA. Potency, µM (highest dose often 59.6 µM), for inactives: at the top dose activity, negative = inhibition, actives largely listed as inhibitors. A8B2U2; further: potency means the concentration at half of the fitted maximal effect; nearly all actives have a fitted effect of over 55% in size
Target sequence (A8B2U2 whole entry, looked up): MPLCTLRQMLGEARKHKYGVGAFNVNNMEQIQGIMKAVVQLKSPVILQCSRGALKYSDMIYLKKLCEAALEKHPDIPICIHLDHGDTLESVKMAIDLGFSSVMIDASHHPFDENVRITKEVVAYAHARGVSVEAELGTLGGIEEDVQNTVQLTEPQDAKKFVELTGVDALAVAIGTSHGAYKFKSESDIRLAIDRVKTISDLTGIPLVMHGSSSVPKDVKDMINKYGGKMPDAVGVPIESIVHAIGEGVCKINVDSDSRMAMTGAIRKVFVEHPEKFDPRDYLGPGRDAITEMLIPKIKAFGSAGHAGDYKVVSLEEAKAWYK
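40 nM FBPA preincubated 10 min at RT with compound (up to 57.5 uM final), then substrate plus GAPDH/TPI/NAD/arsenate coupling and diaphorase/resazurin added. Fluorescence read after 20 min at RT, 525/598 nm.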
FMDV inh = foot and mouth disease virus antiviral activity; FMDV antiviral cell-based qHTS; 410,000 compounds, 1.2% hits; Potency, µM (highest dose often 57.9 µM), for the others: at the top dose activity change, negative = inhibition, usual class: inhibitors; AID 1159524; calls by dose curve; tested in HEK293T cells; further: read-out not given here; potency means the concentration at half of the fitted maximal effect; nearly all actives have a fitted effect of over 45% in size
TbPYK inhibitor = T. brucei pyruvate kinase inhibition; 410,000 compounds, 0.12% hits; Q57TT1; TbPYK enzyme, Kinase-Glo Plus ATP luminescence, 45 min; Potency, µM (doses to about 76.8 µM), for the others: at the highest dose activity, negative = inhibition, actives largely listed as inhibitors; further: potency means the concentration at half of the fitted maximal effect; nearly all actives have a fitted effect of over 50% in size
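ADP (130 uM final) triggers the TbPYK reaction after compound addition; incubation is 45 min at room temperature. Kinase-Glo Plus is then added and luminescence imaged. Normalized data are fitted to concentration-effect curves.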
RE007 growth inh = less growth of the S. pombe RE007 Vpr strain; S. pombe RE007 Vpr strain, BacTiter-Glo ATP luminescence, 24 h; Potency, µM (doses to about 92.2 µM), inactives show at the top dose activity change, negative = less growth, actives largely listed as inhibitors; 360,000 compounds, 0.21% hits; AID 651644; active means well fitted falling curve with a large enough effect; inconclusive means small, poorly fitted or top-dose-only effect; inactive means no such curve, though single readings can be large or run the other way; further: potency means the concentration at half of the fitted maximal effect; nearly all actives have a fitted effect of over 50% in size
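Fission yeast strain RE007, carrying one chromosomally integrated HIV-1 vpr copy, was seeded at OD 0.01 in PMG+AL medium with 23 nL pinned compound. After 24 h at 30 °C and 99% humidity, viability was read by BacTiter-Glo luminescence.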
Giardia growth = inhibitors of Giardia lamblia growth | AID 2785 | 1,500 compounds, 5% hits | Potency, µM (titrated, usually from 57.5 µM), inactives show at the highest dose activity change, negative = inhibition, usual class: inhibitors | shares compounds with Giardia FBPA inh-1 | Giardia lamblia trophozoite growth inhibition;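 further: potency means the concentration at half of the fitted maximal effect; trophozoites exposed to compound for 48 h at 37 °C; nearly all actives have a fitted effect of over 70% in size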
Mammal cell tox = toxic to mammalian cells in Giardia aldolase counter-screen | shares compounds with Giardia FBPA inh-1 | mammalian cell viability counter-screen, qHTS | Potency, µM (top dose mostly 57.5 µM), for the others: top-dose viability change, negative = toxicity, actives largely listed as inhibitors | 1,500 compounds, 4% hits | AID 2786;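 further: Chinese hamster ovary cells used as mammalian cytotoxicity surrogate; viability measured as cellular ATP by luminescence; potency means the concentration at half of the fitted maximal effect; compound exposure lasted 48 h before reading; nearly all actives have a fitted effect of over 60% in size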
Giardia FBPA inh-2 = confirmation of Giardia fructose-bisphosphate aldolase inhibitors; shares compounds with Giardia FBPA inh-1; purified Giardia aldolase enzyme activity, qHTS; Potency, µM (top dose mostly 57.5 µM), for the others: at the highest dose activity change, negative = inhibition, hits mostly inhibitors; 1,500 compounds, 5% hits; further: potency means the concentration at half of the fitted maximal effect; nearly all actives have a fitted effect of over 45% in size
Rabbit FBPA inh = rabbit FBP aldolase inhibition by Giardia aldolase hits | shares compounds with Giardia FBPA inh-1 | Rabbit muscle FBPA enzyme inhibition, selectivity counter-screen | Potency, µM (titrated, usually from 57.5 µM), for inactives: at the highest dose activity, negative = inhibition, usual class: inhibitors | 1,500 compounds, 4% hits; further: potency means the concentration at half of the fitted maximal effect; nearly all actives have a fitted effect of over 60% in size
GAPDH coupling = counter-screen for Giardia aldolase inhibitors: GAPDH coupling enzyme. shares compounds with Giardia FBPA inh-1. GAPDH coupling enzyme counterscreen, biochemical, qHTS. Potency, µM (doses to about 57.5 µM), for the others: top-dose activity change, negative = inhibition, hits mostly inhibitors. 1,500 compounds, 6% hits; further: potency means the concentration at half of the fitted maximal effect; nearly all actives have a fitted effect of over 55% in size
* marks the source's active call; other numbers are inactive results; ? = inconclusive; · = no result shown; [ ] = another dose, or the depositor's remark. Unless noted, the call rests on the fitted dose curve; in most records, active means well fitted curve in the direction sought with a large enough effect; inconclusive means small, poorly fitted or top-dose-only effect, or another doubt; inactive means no such curve, though single readings can be large; an effect the other way counts as inactive or inconclusive. On the % scale 0 is the no-effect control and ±100 the full control effect.

SMILES | Sm TGR inh | HCMV antiviral | Giardia FBPA inh-1 | FMDV inh | TbPYK inhibitor | RE007 growth inh | Giardia growth | Mammal cell tox | Giardia FBPA inh-2 | Rabbit FBPA inh | GAPDH coupling
COc1ccccc1CN1C[C@@H]2C[C@@H](c3cccc(C)n3)N3CCC[C@@]23C1=O | -24% | -27 | -9% | -9% | -16% | 0% | · | · | · | · | ·
O=C(c1ccc(F)c(F)c1)N1CCOc2ccc(CN3CCN(CCO)CC3)cc2C1 | · | · | · | -2% | · | · | · | · | · | · | ·
COC(=O)c1ccccc1-c1cc(C)cc2c1OC(CNC(=O)c1cc(C)n(C)n1)C2 (stereo not given) | · | · | · | 20% | · | · | · | · | · | · | ·
S=c1[nH]nc(-c2ccccn2)n1/N=C/c1ccco1 | -1% | 7 | 20µM* | -8% | -34% | 12% | 7%[10.4 µM] | 15% | 4% | 16% | 5%
COc1ccc(Cl)cc1NS(=O)(=O)c1cccc(C(=O)NCC(c2ccco2)N2CCCC2)c1 (stereo not given) | -20% | -22 | · | 24% | 0% | -5% | · | · | · | · | ·
COc1ccc(-c2cc(=O)[nH]c(=S)[nH]2)cc1 | · | 25 | 16µM* | 13% | -16% | 7% | ? | 6% | 6% | 16% | 4%
CC(C)(C)c1ccc(C(=O)Nc2cccc3c(=O)[nH][nH]c(=O)c23)cc1 | -13% | -69* | 20µM* | 4.5µM* | 1% | 32% | ? | ? | -5% | -3% | 0%
CC(NC(=O)NNC(N)=S)(C(F)(F)F)C(F)(F)F | -5% | -17 | 18µM* | -7% | -3% | -12% | 31% | 9% | 6% | 7% | 8%
Cc1ccc(Cn2cnc3c(oc4ccccc43)c2=O)cc1 | -6% | 43 | · | 79% | -2% | · | · | · | · | · | ·
COCCNC(=S)NN=C1CCCCCC1 | -17% | -115* | 20µM* | 4% | -1% | 8% | 29% | -9% | 10% | 10% | 19%
COc1ccc(-c2nnc(NC(=O)c3ccccc3C)o2)cc1 | -17% | -12 | 16µM* | -2% | 2% | -13% | ? | -15% | -1% | -6% | -10%
CCCCc1nnc(NC(=O)CSCc2cc(=O)n3cc(C)sc3n2)s1 | -3% | -38 | 4µM* | -26% | 0% | -3% | 7%[38.3 µM] | ? | ? | 19% | -5%
N/C(=N\NS(=O)(=O)c1ccccc1C(F)(F)F)c1ccccn1 | -6% | 18 | 18µM* | 43% | -5% | 7% | 6%[10.4 µM] | 7% | 13% | 11% | 7%
COc1ccccc1CNc1ncccn1 | -16% | 21 | 18µM* | -7% | -4% | -9% | -2%[10.4 µM] | 18% | -3% | 2% | 6%
